Experiment [1] addresses Lysosomal acid glucosylceramidase (Homo sapiens) (UniProt P04062). As to the kind of experiment: Glucocerebrosidase-p2 (AID 348; in the data active = potency below about 10 µM; note: potency is the fitted concentration of half-maximal effect). The settings on record: purified GBA, blue fluorogenic substrate, 40 min. The method, boiled down:
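Normal human glucocerebrosidase (0.2 nM) with blue fluorogenic substrate (80 uM final) in citrate/phosphate pH 5.9 with 10mM sodium taurocholate, 0.01% tween-20; 40 min RT, NaOH/glycine stop; fluorescence Ex 365/Em 440; AC50 from a titration from 0.6 nM upwards.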

The nature of experiment [2]: AP1 Signaling Pathway (AID 357).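 Note: ME-180 reporter cells stimulated with EGF at its EC50 level; % is set by controls: 0 for no effect and ±100 for the full control effect.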 The conditions noted are these: ME-180 AP-1-bla reporter, EGF-induced, beta-lactamase ratio, 5 h; at 7.69 µM (top of the series) unless noted. In outline:
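Titration-series screen for positive or negative modulators of EC50 EGF-induced signaling in ME-180 cells carrying an AP-1-driven beta-lactamase reporter. After 5 hours at 37 degrees Celsius, CCF4 460nm/530nm emission ratio gave %Activity; AC50 values derived.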

Experiment [3] concerns the target Cytochrome P450 1A2 (Homo sapiens) (UniProt P05177). As to the kind of experiment: p450-cyp1a2 (AID 410; calls by dose curve; note: potency is the fitted concentration of half-maximal effect;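 for activity change, negative = inhibition: -100% = full effect of reference inhibitor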). The settings on record: recombinant CYP1A2, luciferin-ME demethylation, luminescence; series mostly up to 57 µM. The method, boiled down:
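Read-out is luminescence from luciferin produced by CYP1A2 demethylation of Luciferin-ME (100uM, at Km). Detection reagent stopped the 60 min NADPH-dependent reaction; signals were normalized to 57 uM furafylline.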

The nature of experiment [4]: NFAT Signaling Pathway (AID 444).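 Note: carbachol stimulus at about its EC50 of 1 µM final; % is set by controls: 0 for no effect and ±100 for the full control effect.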 The conditions noted are these: Jurkat NFAT-bla M1, carbachol, beta-lactamase ratio, 5 h; at 7.69 µM (top of the series) unless noted. In outline: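 Read-out: CCF4 FRET ratio (460 nm/530 nm) after 1 h RT dye loading, used for %activity and AC50 from titration series. Cells: Jurkat NFAT-β-lactamase/M1 line, treated with compound plus 1 uM carbachol for 5 h, 37 °C.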

A short description of experiment [5]: Stat Signaling Pathway (AID 446).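 Note: ME-180 cervical cancer cells given 40 pM IL-6 alongside compound; SIE-controlled beta-lactamase reporter measured as 460/530 nm FRET emission ratio; % is set by controls: 0 for no effect and ±100 for the full control effect.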 The conditions noted are these: ME-180 SIE beta-lactamase reporter, IL-6 stimulated, 5 h; at 7.69 µM (top of the series) unless noted. The method, boiled down:
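Overnight-plated ME-180 cells bearing a STAT Inducible Element beta-lactamase reporter; 5 h co-exposure to compound and 40 pM IL-6; values normalized to 300 pM IL-6 and 125 nM JAK inhibitor controls.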

Experiment [6] concerns the target Glucocorticoid receptor (Homo sapiens) (UniProt P04150). As to the kind of experiment: GR-GFP Redistribution (AID 450;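 active = compounds whose dose series gives a full or clear partial fitted curve of increased nuclear translocation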; note: potency is the fitted concentration of half-maximal effect). The settings on record: U2OS GR-GFP nuclear translocation, laser cytometry, 2 h.
For experiment [7] the target is unchanged. As to the kind of experiment: GR-EFC Redistribution (AID 451; calls by dose curve; note: potency is the fitted concentration of half-maximal effect). The settings on record: CHO-K1 GR-EFC translocation, beta-gal luminescence, 2 h. The method, boiled down:
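Translocation of GR-ED fusion to nuclear EA restores b-gal, read by luminescence after 1 h room-temperature detection. Engineered CHO-K1 biosensor cells, 1,000/well, exposed 2 h at 37 C to titrations up to 46 uM final.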

In experiment [8] the target is Mitogen-activated protein kinase 10 (Mus musculus) (UniProt Q61831). As to the kind of experiment: JNK3 AlphaScreen Assay (AID 530).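 Note: kinase came from lysate of stimulated human HepG2 cells; signal reports phosphorylation of biotinylated GST-cJun 1-79 at Ser73 with 10 µM ATP; % is set by controls: 0 for no effect and ±100 for the full control effect.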 The conditions noted are these: JNK3 lysate, c-Jun phosphorylation; series mostly up to 57.1 µM. The method, boiled down:
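Kinase buffer: 20 mM Tris-HCl pH 7.6, 10 mM MgCl2, 1 mM DTT, 0.1 mM Na3VO4, 0.01% Tween-20; ATP 10 uM. Substrate biotin-GST-cJun(1-79), enzyme from activated HepG2 lysates. Detection by Ser73 phospho-antibody AlphaScreen.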
Background: Bead proximity is the source of the signal in Alpha formats.

Experiment [9] has as its target 3',5'-cyclic-AMP phosphodiesterase 4B (Homo sapiens) (UniProt Q07343). As to the kind of experiment: qHTS Assay for Inhibitors of PDE-IV (AID 607; active = well fitted activation curve with a large enough effect in the main read-out, with a control signal flat, not every such curve was filed as active; note: % of control where 0% means no effect). The conditions noted are these: HEK293 ACTOne CNG channel cells, membrane potential fluorescence; series mostly up to 22.9 µM. The method, boiled down: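 Live HEK293 cells with a modified cyclic nucleotide-gated (CNG) channel report intracellular cAMP via membrane-potential dye fluorescence (ex 535/em 590 nm). Endogenous PDE-IV was targeted. Compounds were tested at up to 22.9 uM final; RO 20-1724 100 uM served as control.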
In general terms: qHTS replaces the single test concentration by a dilution series.

Experiment [10] deals with Cytochrome P450 3A4 (Homo sapiens) (UniProt P08684). As to the kind of experiment: qHTS Assay for Activators of Cytochrome P450 3A4 (AID 885; active = well fitted curve in the direction sought with a large enough effect; an effect the other way counts as inactive or inconclusive; note: nearly all actives have a fitted effect of over 65% in size). The settings on record: recombinant CYP3A4, Luciferin-PPXE luminescence, 60 min; series mostly up to 57.1 µM. The method, boiled down:
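Using 20nM recombinant human CYP3A4 in potassium phosphate (200mM), substrate Luciferin-PPXE at 25uM, luminescent luciferin detection followed a 60-min RT NADPH reaction; data scaled to 57 uM ketoconazole.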

Experiment [11] can be described thus: qHTS Assay for Identification of Small Molecule Agonists for Hypoxia Response Element Signaling Pathway (AID 914; active = well fitted activation curve with a large enough effect in the signal ratio, with a control signal flat, not every such curve was filed as active; the % refers to the signal ratio; note: % of control where 0% means no effect). The settings on record: ME-180 (cervical carcinoma) HRE-bla reporter, beta-lactamase ratio, CoCl2, 17 h; activation: hits give high values. In outline:
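Reporter activity (beta-lactamase, CCF4 460nm/530nm ratio) in HRE-bla ME-180 cells is recorded after 17 h compound exposure with EC50 CoCl2 at 37 degrees Celsius. AC50 values come from titration data.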

A short description of experiment [12]: Primary qHTS for small molecule stabilizers of the endoplasmic reticulum resident proteome: Secreted ER Calcium Modulated Protein (SERCaMP) assay (AID 1508630; active = well fitted curve in the direction sought with a large enough effect; an effect the other way counts as inactive or inconclusive; note: % is set by controls: 0 for no effect and ±100 for the full control effect). The settings on record: SH-SY5Y GLuc-SERCaMP (Gaussia luciferase released on ER calcium loss) secretion, thapsigargin, luminescence; series mostly up to 38.4 µM. The method, boiled down:
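The SH-SY5Y reporter protocol was run at 3 concentrations up to 38.3 uM (primary) or 11 concentrations (follow-up): 16 h compound, 100 nM thapsigargin for 4 h, then extracellular luciferase luminescence.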

Experiment [13] addresses Cytochrome P450 2C19 (Homo sapiens) (UniProt P33261). As to the kind of experiment: qHTS Assay for Inhibitors and Substrates of Cytochrome P450 2C19 (AID 899; active = well fitted curve in the direction sought with a large enough effect; an effect the other way counts as inactive or inconclusive; note: potency is the fitted concentration of half-maximal effect; nearly all actives have a fitted effect of over 60% in size). The settings on record: recombinant CYP2C19, luciferin-H EGE luminescence; series mostly up to 57.1 µM. The method, boiled down:
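Luminescence readout of luciferin formed from 10uM Luciferin-H EGE (KM level) by 5 nM CYP2C19 in 50mM KPO4. 60 min NADPH-driven reaction at 37C after 10 min compound preincubation; data scaled to 57uM ketoconazole inhibition.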

In experiment [14] the target is Cytochrome P450 2C9 (Homo sapiens) (UniProt P11712). As to the kind of experiment: qHTS Assay for Inhibitors and Substrates of Cytochrome P450 2C9 (AID 883; active = well fitted curve in the direction sought with a large enough effect; an effect the other way counts as inactive or inconclusive; note: potency is the fitted concentration of half-maximal effect; nearly all actives have a fitted effect of over 60% in size). The settings on record: recombinant CYP2C9, luciferin-H luminescence, 60 min; series mostly up to 57.1 µM. The method, boiled down:
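Luminescent read-out of deoxyluciferin hydroxylation, normalized to 57uM sulphaphenazole (AC100). Reaction: 10nM enzyme, 100uM Luciferin-H (equal to KM), 25mM KPO4, 10 min compound preincubation, then 60 min with NADPH regeneration, both at 37C.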

Experiment [15] deals with Cytochrome P450 3A4 (Homo sapiens) (UniProt P08684). As to the kind of experiment: qHTS Assay for Inhibitors and Substrates of Cytochrome P450 3A4 (AID 884; active = well fitted curve in the direction sought with a large enough effect; an effect the other way counts as inactive or inconclusive; note: potency is the fitted concentration of half-maximal effect; nearly all actives have a fitted effect of over 50% in size). The conditions noted are these: recombinant CYP3A4, Luciferin-PPXE luminescence; series mostly up to 57.1 µM. The method, boiled down: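 Luminescent readout of luciferin produced by CYP3A4 (20 nM) dealkylation of Luciferin-PPXE, 25 uM (its KM). NADPH-driven reaction ran 60 min at RT after 10 min compound preincubation; data scaled to 57 uM ketoconazole as 100% inhibition.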
Cytochrome P450 3A4 (Homo sapiens), sequence (P08684 whole entry, looked up): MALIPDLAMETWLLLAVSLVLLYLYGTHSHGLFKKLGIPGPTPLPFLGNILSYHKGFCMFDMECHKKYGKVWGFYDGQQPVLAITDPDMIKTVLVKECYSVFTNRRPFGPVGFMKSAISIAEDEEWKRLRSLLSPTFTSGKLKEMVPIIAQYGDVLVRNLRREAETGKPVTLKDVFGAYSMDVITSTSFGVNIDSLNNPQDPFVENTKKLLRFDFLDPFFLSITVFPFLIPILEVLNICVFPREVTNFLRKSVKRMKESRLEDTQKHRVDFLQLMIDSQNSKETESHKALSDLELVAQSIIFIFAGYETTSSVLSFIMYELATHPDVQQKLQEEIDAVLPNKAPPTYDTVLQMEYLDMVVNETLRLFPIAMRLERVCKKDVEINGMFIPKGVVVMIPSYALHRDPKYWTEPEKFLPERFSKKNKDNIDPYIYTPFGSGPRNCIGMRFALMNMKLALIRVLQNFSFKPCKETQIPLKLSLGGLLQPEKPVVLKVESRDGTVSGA

The structures appear in SMILES notation. Values without a mark were called inactive. Results filed as inconclusive are left out. Active and inactive are the calls of the source. Unless noted, calls come from the whole dose curve; as a rule, active = well fitted curve in either direction with a large enough effect (not every such curve was filed as active); inconclusive = small, poorly fitted or top-dose-only effect, or another doubt; inactive = flat fitted curve, though single readings scatter.

Lysosomal acid glucosylceramidase (Homo sapiens), sequence (P04062 whole entry, looked up): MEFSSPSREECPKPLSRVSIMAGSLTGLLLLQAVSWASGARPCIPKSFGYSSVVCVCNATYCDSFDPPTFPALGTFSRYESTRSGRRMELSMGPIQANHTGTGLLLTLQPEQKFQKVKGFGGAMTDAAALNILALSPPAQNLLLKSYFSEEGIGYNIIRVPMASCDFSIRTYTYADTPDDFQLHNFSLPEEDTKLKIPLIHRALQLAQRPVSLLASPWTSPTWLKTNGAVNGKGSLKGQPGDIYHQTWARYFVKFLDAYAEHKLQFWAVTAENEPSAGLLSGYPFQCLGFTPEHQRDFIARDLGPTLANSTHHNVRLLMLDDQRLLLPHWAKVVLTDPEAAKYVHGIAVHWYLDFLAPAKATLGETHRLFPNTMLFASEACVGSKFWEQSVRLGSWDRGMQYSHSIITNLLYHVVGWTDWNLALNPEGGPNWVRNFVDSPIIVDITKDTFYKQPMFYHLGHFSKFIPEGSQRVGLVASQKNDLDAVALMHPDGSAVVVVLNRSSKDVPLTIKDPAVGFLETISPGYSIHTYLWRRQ
Glucocorticoid receptor (Homo sapiens), sequence (P04150 whole entry, looked up): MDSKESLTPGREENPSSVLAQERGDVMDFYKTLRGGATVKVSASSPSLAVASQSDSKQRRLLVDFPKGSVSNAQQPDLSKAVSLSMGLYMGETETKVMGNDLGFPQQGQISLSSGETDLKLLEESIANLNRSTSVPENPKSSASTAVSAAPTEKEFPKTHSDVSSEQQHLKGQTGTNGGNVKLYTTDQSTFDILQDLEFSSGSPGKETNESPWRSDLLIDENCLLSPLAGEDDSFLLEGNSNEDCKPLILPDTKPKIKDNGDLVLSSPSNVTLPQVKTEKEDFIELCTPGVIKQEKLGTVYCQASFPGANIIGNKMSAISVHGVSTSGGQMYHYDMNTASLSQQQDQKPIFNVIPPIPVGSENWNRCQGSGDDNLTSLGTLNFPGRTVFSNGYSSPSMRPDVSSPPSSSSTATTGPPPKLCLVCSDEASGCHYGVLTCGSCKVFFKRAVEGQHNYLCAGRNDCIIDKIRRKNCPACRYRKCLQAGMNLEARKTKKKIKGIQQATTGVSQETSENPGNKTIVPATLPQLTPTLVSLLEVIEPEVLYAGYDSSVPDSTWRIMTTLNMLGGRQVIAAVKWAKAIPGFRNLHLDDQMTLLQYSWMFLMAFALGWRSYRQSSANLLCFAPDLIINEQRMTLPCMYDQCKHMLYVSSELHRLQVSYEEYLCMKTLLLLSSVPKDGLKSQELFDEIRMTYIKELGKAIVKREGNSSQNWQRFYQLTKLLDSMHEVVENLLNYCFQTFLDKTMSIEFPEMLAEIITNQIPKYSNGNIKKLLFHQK
Cytochrome P450 1A2 (Homo sapiens), sequence (P05177 whole entry, looked up): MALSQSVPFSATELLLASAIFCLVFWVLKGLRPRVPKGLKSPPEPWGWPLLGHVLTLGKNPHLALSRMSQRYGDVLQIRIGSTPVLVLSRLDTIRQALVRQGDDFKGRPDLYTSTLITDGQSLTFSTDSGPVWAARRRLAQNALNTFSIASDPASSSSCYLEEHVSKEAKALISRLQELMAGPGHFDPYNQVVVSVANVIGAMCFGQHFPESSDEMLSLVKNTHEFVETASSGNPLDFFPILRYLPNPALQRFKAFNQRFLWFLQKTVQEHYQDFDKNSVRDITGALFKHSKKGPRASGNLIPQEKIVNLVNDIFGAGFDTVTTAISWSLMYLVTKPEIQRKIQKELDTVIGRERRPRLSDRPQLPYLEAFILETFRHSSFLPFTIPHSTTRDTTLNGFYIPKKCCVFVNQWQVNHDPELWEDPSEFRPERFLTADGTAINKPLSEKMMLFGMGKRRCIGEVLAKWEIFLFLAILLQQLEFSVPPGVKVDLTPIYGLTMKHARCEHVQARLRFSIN
3',5'-cyclic-AMP phosphodiesterase 4B (Homo sapiens), sequence (Q07343 whole entry, looked up): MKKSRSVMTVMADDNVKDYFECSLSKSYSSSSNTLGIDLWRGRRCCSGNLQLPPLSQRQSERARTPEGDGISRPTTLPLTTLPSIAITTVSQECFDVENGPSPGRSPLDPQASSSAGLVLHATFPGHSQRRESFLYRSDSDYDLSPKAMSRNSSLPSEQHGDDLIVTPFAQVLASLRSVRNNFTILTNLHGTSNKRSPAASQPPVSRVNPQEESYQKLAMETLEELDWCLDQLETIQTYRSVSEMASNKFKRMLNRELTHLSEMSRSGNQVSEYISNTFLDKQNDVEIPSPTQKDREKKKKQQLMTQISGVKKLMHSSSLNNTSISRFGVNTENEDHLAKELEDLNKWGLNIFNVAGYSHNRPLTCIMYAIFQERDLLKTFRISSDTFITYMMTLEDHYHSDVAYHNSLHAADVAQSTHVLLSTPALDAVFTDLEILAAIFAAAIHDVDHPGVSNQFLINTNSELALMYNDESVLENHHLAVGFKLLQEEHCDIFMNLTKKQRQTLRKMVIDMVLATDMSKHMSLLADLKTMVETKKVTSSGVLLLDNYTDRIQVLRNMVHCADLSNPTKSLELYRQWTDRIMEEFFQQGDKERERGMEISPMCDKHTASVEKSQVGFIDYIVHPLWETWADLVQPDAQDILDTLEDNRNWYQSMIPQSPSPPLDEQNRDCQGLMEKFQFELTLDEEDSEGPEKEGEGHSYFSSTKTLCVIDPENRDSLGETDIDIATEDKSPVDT
Cytochrome P450 2C9 (Homo sapiens), sequence (P11712 whole entry, looked up): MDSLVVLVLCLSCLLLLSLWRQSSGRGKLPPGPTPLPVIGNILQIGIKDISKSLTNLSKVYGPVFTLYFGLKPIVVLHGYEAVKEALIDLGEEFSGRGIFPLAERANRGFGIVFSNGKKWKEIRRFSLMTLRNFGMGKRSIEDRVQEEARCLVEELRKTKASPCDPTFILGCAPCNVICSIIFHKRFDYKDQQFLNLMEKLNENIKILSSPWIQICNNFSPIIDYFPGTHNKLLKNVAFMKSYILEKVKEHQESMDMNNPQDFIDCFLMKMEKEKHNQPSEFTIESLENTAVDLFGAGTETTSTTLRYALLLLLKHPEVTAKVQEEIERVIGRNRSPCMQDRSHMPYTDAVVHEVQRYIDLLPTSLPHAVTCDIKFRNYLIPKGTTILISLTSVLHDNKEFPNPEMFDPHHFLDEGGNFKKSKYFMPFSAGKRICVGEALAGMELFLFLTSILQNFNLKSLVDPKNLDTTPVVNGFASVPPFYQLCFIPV
Cytochrome P450 2C19 (Homo sapiens), sequence (P33261 whole entry, looked up): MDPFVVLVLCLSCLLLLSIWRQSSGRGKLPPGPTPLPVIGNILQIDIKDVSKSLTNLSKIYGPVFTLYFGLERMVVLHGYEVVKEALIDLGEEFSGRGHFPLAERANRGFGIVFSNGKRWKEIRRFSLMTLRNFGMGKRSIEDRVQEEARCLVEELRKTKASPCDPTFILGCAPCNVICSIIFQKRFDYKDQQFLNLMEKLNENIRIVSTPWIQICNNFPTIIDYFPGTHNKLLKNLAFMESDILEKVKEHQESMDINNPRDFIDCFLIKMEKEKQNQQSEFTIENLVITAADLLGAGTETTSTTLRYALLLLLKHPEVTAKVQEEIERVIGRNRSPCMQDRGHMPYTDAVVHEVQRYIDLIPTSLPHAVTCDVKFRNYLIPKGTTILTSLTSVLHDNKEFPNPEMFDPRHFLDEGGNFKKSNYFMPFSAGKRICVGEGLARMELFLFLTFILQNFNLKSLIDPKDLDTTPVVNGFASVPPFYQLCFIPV

In the case of `COc1ccc(-n2c(=O)c(CCc3ccccc3)nc3cnc(N(C)C)nc32)cc1`, the Potency in experiment [1] was more than 11.4 µM; in experiment [3], 3.16 µM (active); in experiment [6], more than 9.22 µM; in experiment [7], more than 46 µM. In addition, the values for the activity change, negative = inhibition in experiment [2] and in [4] were 0.546% and -2.06%, respectively. The activity, negative = inhibition in [5] is 0.00123%. Also, the Potency result in experiment [8], in experiment [9] and in [10] was “inactive” in each case. In [11], the activation was 10.3%. Besides, the result in [12] was inactive.

Regarding `O=c1c(CCc2ccccc2)nc2cncnc2n1C1CC1`, the Potency is more than 11.4 µM in experiment [1], 6.31 µM (active) in experiment [3], more than 9.22 µM in experiment [6] and more than 46 µM in experiment [7]. In addition, the activity change, negative = inhibition in [2] is -0.738%; in [4], -8.26%. In addition, the activity, negative = inhibition in experiment [5] was -4.39%. For the same compound, the Potency entry in experiment [8], in experiment [9] and in experiment [10] was “inactive” throughout. The activation in experiment [11] is 6.89%. In addition, the outcome in [12] was inactive.

Turning to `O=C(c1csnn1)N1CCC2(CCN(Cc3nccs3)CC2)CC1`, the Potency in experiment [1] is more than 11.4 µM; in [7], more than 46 µM. The activity change, negative = inhibition is -7.97% in [2] and -13.7% in [4]. Further, the Potency entry in [3], in [8] and in [9] was “inactive” each time. For the same compound, the activity, negative = inhibition in experiment [5] was -2.3%. In addition, the outcome in [12] was inactive.

On to `O=c1c(-c2cc(F)cc(F)c2)nc2cnc(Oc3ccccc3)nc2n1C1CC1`, for which the Potency in experiment [1] was more than 11.4 µM; in experiment [3], 2.51 µM (active); in experiment [6], more than 9.22 µM; in experiment [7] it was more than 46 µM. Also, the activity change, negative = inhibition in experiment [2] was -6.73%; in [4], -0.993%. In [5], the activity, negative = inhibition is -0.523%. Besides, the Potency result in experiment [8] and in [9] was “inactive” each time. In experiment [11], the activation was 7.93%. Moreover, the outcome in [12] was inactive.

As to `COc1ncc2ncc(=O)n(Cc3ccc(F)cc3)c2n1`, the Potency in experiment [1] is more than 11.4 µM; in [3], 12.6 µM (active); in experiment [6], more than 9.22 µM; in experiment [7], more than 46 µM; in [13], 7.94 µM (active). The activity change, negative = inhibition in experiment [2] is -11.8%; in [4], -5.96%. Moreover, in experiment [5], the activity, negative = inhibition was -7.56%. Besides, the Potency entry in experiment [8], in experiment [9] and in [10] was “inactive” throughout. Further, in [12], the outcome was inactive.

On to `Cc1nc2cncnc2n(-c2ccccc2)c1=O`, for which the Potency in experiment [1] was more than 11.4 µM; in [3], 10 µM (active); in experiment [6], more than 9.22 µM; in experiment [7], more than 46 µM. Also, the activity change, negative = inhibition is -11.8% in experiment [2] and -0.117% in experiment [4]. In addition, in [5], the activity, negative = inhibition is -12.5%. The Potency entry in experiment [8], in experiment [9] and in experiment [10] was “inactive” in each case. Further, the result in [12] was inactive.

Consider `COc1cccc(Cn2c(=O)cnc3cnc(Oc4cccc(Cl)c4)nc32)c1`, for which the Potency in experiment [1] is more than 11.4 µM; in [3] it was 12.6 µM (active); in experiment [6] it was more than 9.22 µM; in experiment [7] it was more than 46 µM; in [14] it was 3.98 µM (active); in experiment [15] it was 5.01 µM (active). Also, the activity change, negative = inhibition is -19.7% in [2] and -4.32% in experiment [4]. The activity, negative = inhibition in experiment [5] is -20.6%. The Potency result in experiment [8] and in experiment [10] was “inactive” throughout. In addition, in [12], the outcome was inactive.

For the origin of these results see PubChem BioAssay (NCATS).
